Rows were chosen to be rich in hits. Some 12% of all compounds tested hit in one or more screens of this group.
BAZ2B inh = qHTS Assay for Inhibitors of BAZ2B; Bromodomain adjacent to zinc finger domain protein 2B (Homo sapiens), Q9UIF8; AlphaScreen BAZ2B-H3K14Ac peptide displacement; Potency, µM (series often up to 114 µM), most hits filed as inhibitors; actives 4.4% (n = 360,000); AID 504333, 2011; further: nearly all actives have a fitted effect of over 60% in size
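Inhibition is scored as reduced AlphaScreen emission. The BAZ2B/b-H3(5-23)K14Ac complex (50 nM each) in PBS pH 7.4, 0.01% Tween-20 meets compound (up to 110 uM) for 30 min at RT before bead addition.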
Sfp PPTase inh = qHTS Assay for Inhibitors of Bacillus subtilis Sfp phosphopantetheinyl transferase (PPTase); Biochemical Sfp PPTase activity, qHTS; Potency, µM, most hits filed as inhibitors; actives 3.5% (n = 310,000); AID 1490, 2009;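 further: the enzyme is Sfp with the accession as filed and its product quenches rhodamine fluorescence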
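Step 1, compound plus 15 nM Sfp-PPTase, 15 min, room temperature. Step 2, add rhodamine-CoA (5 uM) and BHQ-2-YbbR (12.5 uM). Step 3, read 525/598 nm fluorescence at 0 and 30 min.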
G9a block = qHTS Assay for Inhibitors of Histone Lysine Methyltransferase G9a | Histone-lysine N-methyltransferase EHMT2 (Homo sapiens), Q96KQ7 | G9a H3K9 monomethylation, AlphaScreen, 2 h | Potency, µM (series often up to 102 µM), usual class: inhibitors | actives 8.8% (n = 350,000) | AID 504332, 2011; further: nearly all actives have a fitted effect of over 75% in size
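AlphaScreen detection with an anti-monomethyl H3K9 antibody quantified product after a 2 h room-temperature reaction containing 500 nM biotinylated H3K9 peptide, 20 µM SAM and 20 nM enzyme, which had been preincubated 15 min with compound.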
JMJD2A Tudor inh = qHTS Assay for Inhibitors of JMJD2A-Tudor Domain; Potency, µM (top dose mostly 114 µM), hits mostly inhibitors; AID 504339, 2011; Lysine-specific demethylase 4A (Homo sapiens), O75164; actives 4.4% (n = 390,000); AlphaScreen JMJD2A-Tudor / H3K4me3 peptide binding; further: nearly all actives have a fitted effect of over 50% in size
PLK1 PBD block = qHTS for Inhibitors of PLK1-PDB (polo-like kinase 1 - polo-box domain): Primary Screen | Plk1 PBD binding of FITC phosphopeptide, fluorescence polarization | Potency, µM, actives largely listed as inhibitors | actives 2.8% (n = 360,000); further: series mostly up to about 57 µM; nearly all actives have a fitted effect of over 65% in size
Target sequence (P53350 whole entry, looked up, the tested form may be a part): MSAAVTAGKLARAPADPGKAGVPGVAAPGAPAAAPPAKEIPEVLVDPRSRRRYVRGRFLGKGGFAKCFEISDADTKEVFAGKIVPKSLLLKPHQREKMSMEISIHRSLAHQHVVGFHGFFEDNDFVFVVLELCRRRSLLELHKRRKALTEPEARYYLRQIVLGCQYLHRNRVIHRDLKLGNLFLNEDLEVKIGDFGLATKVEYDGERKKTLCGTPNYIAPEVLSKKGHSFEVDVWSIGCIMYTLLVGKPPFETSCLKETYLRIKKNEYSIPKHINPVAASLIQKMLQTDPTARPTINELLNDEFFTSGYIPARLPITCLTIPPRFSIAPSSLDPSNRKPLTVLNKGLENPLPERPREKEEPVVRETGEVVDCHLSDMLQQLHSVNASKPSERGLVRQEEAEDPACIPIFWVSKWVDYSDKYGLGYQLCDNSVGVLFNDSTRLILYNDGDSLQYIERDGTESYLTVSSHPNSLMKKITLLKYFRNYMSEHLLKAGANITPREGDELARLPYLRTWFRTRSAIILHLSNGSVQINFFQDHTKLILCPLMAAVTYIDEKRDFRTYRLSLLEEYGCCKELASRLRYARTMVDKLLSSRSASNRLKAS
HP1b binding inh = HTS for Inhibitors of HP1-beta Chromodomain Interactions with Methylated Histone Tails; Chromobox protein homolog 1 (Homo sapiens), P83916; AlphaScreen HP1-beta / biotin-H3K9me3 peptide binding; Potency, µM (doses to about 114 µM), actives largely listed as inhibitors; actives 0.56% (n = 390,000); further: nearly all actives have a fitted effect of over 70% in size
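Compound inhibition of the preformed complex between 50 nM HP1-beta and 50 nM biotinylated H3K9me3 peptide was read by AlphaScreen. Buffer was PBS pH 7.4 with 0.01% Tween-20. Incubations ran 30 min at room temperature, with 10 ug/mL donor/acceptor beads.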
Large screens that a line does not name were inactive. The call rests on the fitted dose curve; in most records, active means well fitted curve in the direction sought with a large enough effect; inconclusive means small, poorly fitted or top-dose-only effect, or another doubt; inactive means no such curve, though single readings can be large; an effect the other way counts as inactive or inconclusive.

CCc1c(C)sc(NC(=O)c2cc(-c3cccc(Cl)c3)on2)c1C#N	G9a block 3.2µM (no result: Sfp PPTase inh, PLK1 PBD block)
O=C(O)c1ccc(N=Nc2c(O)[nH]c3cc(Cl)ccc23)cc1	none
CC(C)(C)OC(=O)NCCc1n[nH]c(=S)o1	Sfp PPTase inh 79µM, JMJD2A Tudor inh inconclusive (no result: G9a block)
Cc1ccccc1NC(=O)CSc1ccc(-c2ccc(-n3cccn3)cc2)nn1	none (no result: Sfp PPTase inh)
Cc1occc1C(=O)N/N=C/C=C\c1ccccc1[N+](=O)[O-]	BAZ2B inh inconclusive, G9a block inconclusive, JMJD2A Tudor inh 89.1µM, PLK1 PBD block inconclusive
C[C@@H]1NC(=O)[C@H](CCCN=C(N)N)NC(=O)c2cc([N+](=O)[O-])cc(I)c2OCC[C@@H](C(=O)NC(CC(=O)O)C(N)=O)NC1=O (some centres undefined)	G9a block 40µM (no result: JMJD2A Tudor inh, PLK1 PBD block, HP1b binding inh)
O=C(Nc1ccc2cn[nH]c2c1)c1ccccc1F	none
O=C(CNC(=O)c1ccco1)OCC(=O)c1ccc2c(c1)CCCC2	G9a block 50µM
O=C(NC(=S)NNS(=O)(=O)c1ccc(Cl)cc1)c1cccnc1	G9a block 50µM
CCN(CC)CCCNC(=S)Nc1ccc(Br)cc1	none
COc1ccc(OC)c(NC(=O)Cn2c(=O)n(Cc3nc(C)no3)c(=O)c3ccccc32)c1	none (no result: Sfp PPTase inh, PLK1 PBD block)
Cc1ccc(NS(=O)(=O)c2cccc(C(=O)NNC(=O)c3cccn3C)c2)c(C)c1	BAZ2B inh 44.7µM, JMJD2A Tudor inh inconclusive (no result: G9a block)
CC(=O)NC1C(=O)N(CCc2ccccc2)c2ccc(Br)cc21 (centres undefined)	G9a block 11µM
Cc1ccc(-c2ccc(CCC(=O)O)n2C(C)C)cc1	BAZ2B inh inconclusive, G9a block 79µM, PLK1 PBD block inconclusive
CC1CCN(c2nc3c(c(=O)n(C)c(=O)n3C)n2Cc2ccccc2)CC1	G9a block inconclusive
CNc1ccc(/C=C/C(=O)c2ccc(C)cc2)cc1[N+](=O)[O-]	BAZ2B inh inconclusive, G9a block inconclusive, JMJD2A Tudor inh inconclusive, HP1b binding inh inconclusive
COC(=O)[C@@]12C[C@@H](CC(=O)N3CCN(C(=O)C4CC4)CC3)C(=O)N(CCc3ccc(OC)c(OC)c3)C1=CCC(C)(C)C2	none (no result: BAZ2B inh, Sfp PPTase inh, G9a block, JMJD2A Tudor inh, HP1b binding inh)
O=C(Cn1c(SCC(=O)Nc2ccc(F)cc2)nc2ccccc21)NCc1ccccc1Cl	none (no result: Sfp PPTase inh, PLK1 PBD block)
O=C(CN1C(=O)/C(=C/c2cccc(Br)c2)SC1=S)NCCCN1CCOCC1	BAZ2B inh inconclusive, JMJD2A Tudor inh inconclusive, PLK1 PBD block inconclusive, HP1b binding inh inconclusive (no result: G9a block)
O=C(NCC(=O)N1CCCC1)c1ccc(Br)cc1	none
Cc1cc(C(=O)CSc2nnc(CCC(N)=O)n2C)c(C)n1C1CC1	G9a block 50µM (no result: Sfp PPTase inh)
O=C(N/N=C/c1cc2c(cc1Br)OCO2)c1c[nH]c2ccccc12	none
Cc1cc(C)cc(OCC(=O)Nc2ccc(N3CCCCC3)cc2)c1	HP1b binding inh inconclusive (no result: Sfp PPTase inh)
CCCOC(=O)Nc1ccc(N2CCCCC2)cc1	BAZ2B inh 71µM, G9a block 8.9µM, JMJD2A Tudor inh inconclusive
COC(=O)c1sccc1S(=O)(=O)N(CC(=O)Nc1ccccc1C)c1ccc(Cl)cc1	none (no result: Sfp PPTase inh, PLK1 PBD block)
COCCNC(=S)N1CCN(c2nc(-c3ccc(F)cc3)cs2)CC1	BAZ2B inh inconclusive, G9a block 50µM
CCc1ccc(C(=O)Cn2ccsc2=N)cc1	BAZ2B inh inconclusive, G9a block 50µM
O=C(c1ccc(NS(=O)(=O)c2ccc(F)cc2)cc1)N1CCCCCC1	none (no result: Sfp PPTase inh)
CS(=O)(=O)N1CCC[C@@]2(CCN(C(c3ccccc3)c3ccccc3)C2)C1	none (no result: BAZ2B inh, JMJD2A Tudor inh, PLK1 PBD block, HP1b binding inh)
O=C(COC(=O)C1CCN(c2ccc(C(F)(F)F)cn2)CC1)Nc1ccc(F)cc1[N+](=O)[O-]	BAZ2B inh inconclusive, G9a block 11µM, JMJD2A Tudor inh inconclusive, HP1b binding inh inconclusive (no result: Sfp PPTase inh)
N#Cc1ccccc1NC(=O)COC(=O)c1cccs1	none (no result: BAZ2B inh, Sfp PPTase inh, G9a block)
CC1(C)Cc2[nH]c(=O)c(C#N)cc2CS1	G9a block 32µM
COc1ccc(CNC(=O)C2CCN(c3nnc(-n4cccc4CNc4ccc(C)cc4)s3)CC2)c(OC)c1	G9a block 1.41µM (no result: Sfp PPTase inh, PLK1 PBD block)
COc1ccccc1NS(=O)(=O)c1cc(NC(=O)c2cnccn2)ccc1N1CCOCC1	none (no result: G9a block)
CNC(=O)C1CCN(S(=O)(=O)c2c(C)noc2/C=C/N(C)C)CC1	JMJD2A Tudor inh inconclusive, PLK1 PBD block 27µM
CCN(CC)CCNC(CC(=O)Nc1ccc(Cl)cc1Cl)C(=O)O (centres undefined)	G9a block 8.9µM
Cc1oc2cc3oc(=O)c(CCC(=O)NCCCN4CCOCC4)c(C)c3cc2c1C	G9a block inconclusive
O=[N+]([O-])c1ccc(Sc2n[nH]c(-c3ccncc3)n2)nc1	Sfp PPTase inh inconclusive, G9a block 45µM
CCCCc1cc2c(cn1)=C(OC(=O)C1CCCC1)C(C)(OC(=O)CC)C(=O)C=2 (centres undefined)	none (no result: BAZ2B inh, G9a block, JMJD2A Tudor inh, PLK1 PBD block, HP1b binding inh)
O=C(NC(=S)Nc1nc(-c2ccccc2)cs1)c1ccco1	Sfp PPTase inh 50.1µM
Cc1cccc(N2CCN(S(=O)(=O)c3ccc4oc(=O)c5ncn(C)c5c4c3)CC2C)c1 (centres undefined)	none (no result: Sfp PPTase inh, PLK1 PBD block)
COc1ccc(OC)c(NC(=O)Nc2nnc(N3CCC(C)CC3)s2)c1	BAZ2B inh inconclusive, G9a block 50.1µM, JMJD2A Tudor inh inconclusive
O=[N+]([O-])c1ccccc1CN1CCN(S(=O)(=O)c2ccccc2)CC1	JMJD2A Tudor inh 20µM, HP1b binding inh inconclusive (no result: BAZ2B inh, Sfp PPTase inh, G9a block)
Cc1nc2nc[nH]c2cc1Br	none
Cc1ccc(Cl)cc1NS(=O)(=O)c1cc2c(cc1F)NC(=O)CC2	none (no result: BAZ2B inh, Sfp PPTase inh, G9a block, PLK1 PBD block, HP1b binding inh)
Cc1ccc(Nc2nc(C)cc(C)n2)c(C(=O)O)c1	G9a block 8.9µM (no result: Sfp PPTase inh, PLK1 PBD block)
Cc1ccc2c(c1)c1c3n2CCN(C(=O)c2cccc(C(F)(F)F)c2)C3CCC1 (centres undefined)	BAZ2B inh 28µM, G9a block 7.9µM, JMJD2A Tudor inh inconclusive (no result: Sfp PPTase inh, PLK1 PBD block)
O=C(O)CCCNc1n[nH]c(=O)[nH]c1=O	BAZ2B inh inconclusive, G9a block 14µM

Assay outcomes as filed in PubChem BioAssay.
